MK inhibit: S. pneumoniae mevalonate kinase inhibition | inhibition, % at 10 µM | 0.48% of 65,000 active | purified MK, PK/LDH-coupled NADH absorbance 340 nm;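 active = ranked among the strongest by inhibition in the single 10 µM screen, a fixed top-ranked set picked for dose follow-up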
Spn DPM-DC inh: S. pneumoniae DPM-DC inhibition. AID 556. 0.49% of 65,000 active. purified DPM-DC, PK/LDH coupled NADH fluorescence. calls only at 10 µM;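 active = the 320 compounds with the highest percent inhibition in the single-dose primary screen, excluding strongly autofluorescent ones, cut at about 32% in these data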;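 note: kinetic rate of NADH fluorescence loss reporting ADP formed by the decarboxylase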
Fluor 339 460: intrinsic fluorescence of library compounds, ex339/em460 – biochemical, MLSMR library, data from DPM-DC assay, artefact control, profiling panel; AID 709; compound autofluorescence, ex339/em460 nm, NADH buffer; active compounds read high; 1 = no-compound wells, NADH background; fluorescence fold increase at 10 µM; 5.5% of 65,000 active;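 active = at 10 µM, mean starting fluorescence two-fold or more over control wells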;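 note: signal is the first read of a kinetic run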
PMK inhibit: inhibitors of Streptococcus pneumoniae phosphomevalonate kinase; purified PMK, PK/LDH-coupled NADH absorbance 340 nm; inhibition, % at 10 µM; 0.49% of 65,000 active;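 active = top-ranked compounds by inhibition in the single 10 µM screen, taking a fixed number of the strongest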;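 note: 0% = full reaction with DMSO carrier and 100% = background rate without enzyme reaction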
Abs 340nm: absorbance at 340 nm; compound absorbance at 340 nm, fold over control; fold change at 10 µM; 65,000 tested, under 10 active;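 active = at 10 µM dose, initial 340 nm absorbance at least 2 fold that of control wells; inactive = change under 2 fold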;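 note: initial absorbance extrapolated from kinetic A340 decline of NADH oxidation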
NADH coupling: inhibitors of enzymes used to reach an NAD/NADH endpoint; coupled PK/LDH NADH assays, four targets; IC50, µM (highest dose often 10 µM), inactives show at the highest dose inhibition; 0.02% of 65,000 active; AID 774;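 active = single-dose screening hits from any of four coupled enzyme assays that gave an IC50 when retested across doses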;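 note: the DPM-DC format reads NADH fluorescence rather than 340 nm absorbance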
* = called active by the depositor; i = inactive; . = not tested or not shown; + = active, no number. Sampled rows, rich in hits. Any-hit rate of the full collection: about 6.5%.

SMILES	MK inhibit	Spn DPM-DC inh	Fluor 339 460	PMK inhibit	Abs 340nm	NADH coupling
COc1ccc(-c2nnc3sc(-c4ccco4)nn23)cc1OC	8	i	1.1	10	1	6%
O=C(Nc1cccc(-c2cnc3ccccc3n2)c1)c1ccco1	0	i	1.1	0	1.1	2%
O=C(NCc1ccccc1)N1CCN(c2ccc(Cl)c(Cl)c2)CC1	1	i	1.1	16	1	6%
CC(=O)c1ccc(-c2nc3ccccc3n2C)o1	10	.	3*	3	1.1	3%
O=C(c1cc2ccccc2o1)c1cccs1	3	i	1.1	1	1.2	1%
Clc1ccccc1OCCn1ccnc1	10	i	1.1	0	1.1	3%
CCOC(=O)c1c(NC(=O)c2noc3c2CCCC3)sc(C)c1C	22	i	3.3*	0	1	16%
CCc1ccc(NC(=O)N(CCCN2CCOCC2)C(C)c2cc3cccc(OC)c3o2)cc1 (centres undefined)	0	i	1.1	9	1	3%
COc1ccccc1NC(=O)c1nc[nH]c1C(=O)Nc1ccccc1OC	7	i	2.3*	14	1	8%
C[C@@H](NC(=O)c1coc(=O)c(Br)c1)c1ccccc1	5	i	1.1	1	1.2	2%
CN(C)CCN(Cc1ccccc1)c1ccnc(N(C)C)c1C#N	56*	i	1.4	7	1.1	22%
Clc1ccc2nc3ccccn3c2c1	5	.	2.2*	3	1.1	4%
CCOC(=O)N1CCC(NC(=O)c2ccc3c(c2)N(CC)CCS3)CC1	9	.	2.4*	5	0.99	4%
CCN1CCN(Cc2nc3c(c(=O)n(C)c(=O)n3C)n2C(C)C(C)=O)CC1 (centres undefined)	8	i	1.1	2	1	3%
CCn1c2ccccc2c2nnc(SCCCn3c(=O)[nH]c4ccccc43)nc21	12	i	1	1	1.1	5%
Cc1c(O)c(CN2CCCCC2)cc2c3c(c(=O)oc12)CCC3	0	.	2.5*	5	1	2%
CC(=O)c1cc2c(cc1NC(=O)CSc1nnc(C)s1)OCO2	12	i	2*	10	1.1	10%
CCCCN(CC)CCCNC(=O)c1cc2cc3ccc(OC)cc3nc2o1	1	.	5.1*	15	1.1	8%
Cn1cc(CC(=O)NCCCN2CCCC2=O)c2ccccc21	13	i	1	15	1.1	9%
Cc1nc2nc(-c3ccccc3)cn2nc1C	8	.	2.2*	0	1.1	4%
CC1=CC=CC2=NC(=O)CC(C)(C(=O)N(CC(=O)NC(C)C)C3CCCC3)N12 (centres undefined)	7	.	3*	7	1	5%
CN(C)c1oc(-c2ccco2)nc1C#N	13	.	4*	14	1.1	14%
Cc1cc(NCCN2CCOCC2)n2c(nc3ccccc32)c1C#N	15	.	3.7*	7	1.1	11%
COc1ccc(Cl)cc1CN1CCN(c2nc(C)cc(C)c2C#N)CC1	4	i	1.2	0	0.98	1%
CN(C)CCCNc1oc(-c2cccc(Cl)c2)nc1C#N	10	.	3.9*	13	1	12%
SMILES	MK inhibit	Spn DPM-DC inh	Fluor 339 460	PMK inhibit	Abs 340nm	NADH coupling
CC(C)(C)OC(=O)N1CCOCCOCCN(C(=O)OC(C)(C)C)CCOCC1	8	i	1.1	14	0.99	7%
CC1(C)CC(=O)C2=C(C1)NC(=O)CC2c1cccc(F)c1 (centres undefined)	0	i	1.2	12	0.99	4%
COc1ccc(-c2cc3nc(-c4ccccc4)cc(N4CCC5(CC4)OCCO5)n3n2)cc1	6	.	4.8*	9	1	8%
C=CCn1c(N)c(C(=O)OCCC)c2nc3ccccc3nc21	2	.	3.6*	18	1.1	10%
O=C1c2ccccc2NC(c2cnc3ccccc3n2)N1O (centres undefined)	6	i	1.5	9	1.1	5%
COc1ccc(-c2cc(C(=O)N3CCOCC3)c3cc(C)ccc3n2)cc1	2	.	3.7*	0	1.1	1%
Nc1c(C(=O)NC2CCCC2)c2nc3ccccc3nc2n1N	14	i	1.2	12	1.1	9%
Cc1oc(-c2ccccc2F)nc1CN1CCC(C(=O)NCCC2=CCCCC2)CC1	0	i	0.94	10	1.1	4%
COCCCN=C(c1ccco1)n1c(=S)nc(-c2ccco2)n(CCCOC)c1=S	10	i	1	16	1.2	9%
CCC1CCc2c(sc(NC(=O)c3ccoc3C)c2C(N)=O)C1 (centres undefined)	0	.	2.1*	0	1.1	0%
CCCCC(=O)Nc1cc2nn(-c3ccc(OC)cc3)nc2cc1C	14	.	3.6*	11	1.1	13%
COc1c(F)c(F)c(C(=O)Nc2ccc(NC(=O)c3ccco3)cc2)c(F)c1F	10	i	1.2	12	1.1	10%
COc1ccccc1C(=O)NCCN1CCN(C(=O)c2ccccc2OC)CC1	0	i	1.2	13	1	4%
CN1C(=O)c2ccccc2N(C)C1c1cccs1 (centres undefined)	5	.	3.9*	7	0.98	6%
Cc1ccc2cc(C#N)c(NCCCNC(=O)C3CCCO3)nc2c1 (centres undefined)	4	.	2.9*	8	1	2%
COc1ccccc1-c1nnc(NC(=O)C(C)SC2=NCCS2)s1 (centres undefined)	8	i	1.1	0	1.1	4%
CC(C)(C)c1ccc(-c2nc(C#N)c(NCc3ccncc3)o2)cc1	15	i	1.8	11	1	12%
COc1ccc(OC)c2c(C)cc(NCCN3CCOCC3)nc12	5	.	2.1*	10	1.1	8%
CCOCC(=O)Nc1c(C(=O)Nc2ccc(OC)cc2OC)oc2ccccc12	6	.	2.4*	11	1	3%
CCCc1cc(=O)oc2c(CN3CCCC3)c(O)ccc12	6	.	2.3*	0	1.1	3%
Nc1ccc(O)cc1C(=O)OCC(=O)C12CC3CC(CC(C3)C1)C2	0	.	2.1*	9	1	5%
COC(=O)c1[nH]c2cccc(Cl)c2c1NC(=O)CN(C)C1CCCCC1	9	i	1.1	13	1	7%
COC(=O)c1c(N)n(-c2cc(OC)cc(OC)c2)c2nc3ccccc3nc12	2	.	3.4*	9	1	3%
CCc1c(C)c2ccc(OCC(=O)N(C)C)c(C)c2oc1=O	13	.	3.5*	6	1.1	10%
CCN(CC)Cc1c[nH]c2c(C(=O)OC)cccc12	3	.	2.1*	15	1	9%
COc1ccc(C2C=C(c3ccccc3)Nc3nc(CCCO)nn32)cc1 (centres undefined)	1	.	4.9*	17	1.1	9%
COc1cc(NC(=O)c2ccco2)c(OC)cc1NC(=O)c1cc(OC)c(OC)c(OC)c1	5	i	1.1	3	1.1	5%
CC(=O)NC(CCS(C)(=O)=O)C(=O)Nc1ccc(Oc2ccccc2)cc1 (centres undefined)	0	i	1.1	13	1	4%

From PubChem BioAssay
